# Assay results from PubChem BioAssay (NCI).
# Compounds without any hit were thinned out: in the full panel of roughly 83,000, 20% have a hit.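 Negative percent growth values reflect cell death: -40 means 40% of the cells present at the start died, and -100 means all died.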 Values without a mark were called inactive. The source made the active and inactive calls. The calls were made as follows: active = growth percent below 10; inactive = the rest.
# Test system: SK-OV-3 ovarian
# Test: NCI-60 one-dose screen, 48 h (100 = growth as untreated, 0 = no growth, -100 = all killed)
# Details: 10 µM unless noted
row,Compound,growth
1,CNC(=O)c1cc(Oc2ccc3nc(NC(=O)Nc4ccc(F)cc4F)sc3c2)ccn1,76.3%
2,CCOC(=O)c1c2c(n3ccc(NC(=O)CCN4CCCC4)cc13)C(=O)c1ncccc1C2=O,74.4%
3,CNC(=O)c1cc(Oc2ccc3nc(NC(=O)c4cc(C(F)(F)F)cc(C(F)(F)F)c4)sc3c2)ccn1,-2.45% (active)
4,CC(=O)CC(=O)c1ccccc1.[Cu+2],82.4%
5,O=c1c2cccc3c(N4CCOCC4)ccc(c32)c2nc3ccccc3n12,91.4%
6,CN(C)C(=O)OCc1ccc2c(Cl)cc(Cl)c(O)c2n1,50.1%
7,COc1ccc(-c2ccc(-c3ccc(C(=N)N)nc3)s2)cc1,89.2%
8,CN1CCN(c2ccc(Nc3ncc4[nH]c(=O)n(Cc5ccccc5N)c4n3)cc2)CC1,81.3%
9,NC(=N\N=C/c1ccc(Cl)cc1Cl)/C(N)=N\N=C/c1ccc(Cl)cc1Cl,9.34% (active)
10,C=C1C(=O)O[C@H]2[C@H]1CC/C(COC(=O)NCc1ccc(Cn3c(=O)sn(CCCC)c3=O)cc1)=C\CC[C@@]1(C)O[C@@H]21,107%
11,FC(F)(F)c1cccc(-c2nnn(Cc3cc(-c4cccc(Cl)c4)no3)n2)c1,98.8%
12,O=C(c1ccc(F)cc1)C1CCN(CCn2c(=O)[nH]c3ccccc3c2=O)CC1,102%
13,Cc1ccc(C2(C)NC(=O)N(CC(=O)Nc3cccc(C)c3)C2=O)cc1 (stereo not given),97.6%
14,COc1ccc(C(=O)C2OC3=C(C(=O)CC(C)(C)C3)C2c2cccc(Oc3ccccc3)c2)cc1 (stereo not given),91.4%
15,CC1(C)C2=C(C(=O)N1Cc1ccccc1)C(c1ccco1)N(C(=O)C1CCC1)CCN2 (stereo not given),103%
16,COc1ccc(Nc2nccc(Nc3ccc4[nH]ncc4c3)n2)cc1,52.1%
17,Cc1nn(-c2ccccc2)c(Oc2ccccc2)c1/C=N/NC(=O)Cn1c(=O)sc2ccccc21,61%
18,CCN1C(=O)N(CC)C2C1NC(=S)N2/N=C/C=C/c1cccs1 (stereo not given),43.7%

row,Compound,growth
1,O=C(Nc1ncc(Cc2ccc(Cl)cc2)s1)c1ccc2c(c1)OCCO2,33.4%
2,C#Cc1ccc(NC(=O)Cc2ccc(/C=C/C(=O)c3nccn3C)cc2)cc1,109%
3,CN(C)CCOc1nc2c3cc([N+](=O)[O-])ccc3nn2c2ccccc12,34.9%
4,CCN(CC)CCCC(Nc1c2ccc(Cl)cc2nc2ccc(OC)cc12)c1ccncc1 (stereo not given),97.6%
5,CCOC(=O)c1cnc2sc(-c3ccc(OC)cc3)nc2c1Cl,121%
6,COc1ccc2c(O)cc3c(c2c1)[C@H](CCl)CN3C(=O)c1cc2cc(NC(=O)CCN3CCOCC3)ccc2[se]1,-42% (active)
7,Oc1ccc(Cc2ccc(O)c3ncccc23)c2cccnc12,-17.2% (active)
8,CO[C@]12C=C/C(=C(/C(=O)OCc3cccnc3)C(=O)CCCCCCCC[C@]3(OC)C=C/C(=C(/C(=O)OCc4cccnc4)C(=O)CCCCCCCC1)O3)O2,-0.89% (active)
9,CC(C)=CCC[C@](C)(O)C1CC[C@]2(C)[C@@H]1CC[C@@H]1[C@@]3(C)CC/C(=N\OCCC#N)C(C)(C)[C@@H]3CC[C@]12C (stereo not given in full),84.3%
10,Cn1cc(-c2ccc3c(Nc4cccc(NC(=O)Nc5cccc(F)c5)c4)ncnc3c2)cn1,3.1% (active)
11,O=c1oc2ccccc2cc1-c1nn(-c2ccccc2)cc1/C=N/Nc1nc(-c2ccccc2)c(N=Nc2ccccc2)s1,82.8%
12,CCCNNC(=O)c1ccc(CNC(=O)/C=C/c2ccccc2)cc1,8.72% [2.5 µM] (active)
13,C=C(CNCCO)[C@@H]1CC[C@]2(CO)CC[C@]3(C)[C@H](CC[C@@H]4[C@@]5(C)CCC(NCCO)C(C)(C)[C@@H]5CC[C@]43C)[C@@H]12 (stereo not given in full),94.6%
14,COc1cccc(-c2cc(-c3ccc(Nc4nc(Nc5ccc(Cl)cc5)nc(Nc5ccc(Cl)cc5)n4)cc3)nc(N)c2C#N)c1,122%
15,CC(C)C(=O)Nc1ncc(C(=O)NCCN(Cc2ccccc2)C(=O)c2ccc(S(=O)(=O)Nc3ccccc3)cc2)s1,110%
16,CN1CCN(Cc2ccc(NC(=O)c3cncc(C#Cc4cnc(N)c5ccc(C#N)cc45)c3)cc2C(F)(F)F)CC1,-4.83% (active)
17,COc1ccc2c(c1)c(-c1nc(-c3cn(C)c4ccncc34)cs1)cn2C,119%
